Data: the supplement of paper PMC6411743
± gives the standard deviation of the averaged measurements. About 6,500 targets were measured; listed, in parts, are those with the largest changes and a random draw of the rest.

Compound: Nc1ncnc2c1ncn2[C@@H]1O[C@H](COP(=O)(O)OP(=O)(O)OP(=O)(O)O)[C@@H](O)[C@H]1O [adenosine triphosphate]
Assay: NP40-soluble protein abundance relative to vehicle (solubility fold change) (ratio); higher = more soluble protein in presence of ATP
Procedure, shortened: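 Eight concentrations, 0.1 to 10 mM, were tested on Jurkat crude lysate for 10 min at room temperature and then 3 min at 37 °C, in three independent experiments. The lysate was solubilised with 0.8% NP40 and benzonase, ultracentrifuged, and the supernatant TMT-labelled for LC-MS/MS. Each value is the fold change against the detergent-processed vehicle in its own replicate, from vsn-normalised intensities.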

UniProt P26368, sequence (P26368 whole entry): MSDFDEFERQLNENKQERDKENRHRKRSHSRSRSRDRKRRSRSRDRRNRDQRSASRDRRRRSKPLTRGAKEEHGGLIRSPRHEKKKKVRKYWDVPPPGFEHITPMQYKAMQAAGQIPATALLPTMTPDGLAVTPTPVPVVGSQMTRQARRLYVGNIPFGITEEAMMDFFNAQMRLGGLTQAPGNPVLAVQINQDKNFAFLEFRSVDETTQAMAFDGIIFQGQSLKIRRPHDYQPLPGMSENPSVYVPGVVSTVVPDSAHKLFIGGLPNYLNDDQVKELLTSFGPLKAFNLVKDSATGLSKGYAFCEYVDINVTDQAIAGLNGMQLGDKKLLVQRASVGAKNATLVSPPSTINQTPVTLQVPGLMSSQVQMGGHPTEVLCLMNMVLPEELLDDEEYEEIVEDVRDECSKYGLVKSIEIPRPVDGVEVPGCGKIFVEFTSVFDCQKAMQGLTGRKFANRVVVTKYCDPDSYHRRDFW
UniProt O75718, sequence (O75718 whole entry): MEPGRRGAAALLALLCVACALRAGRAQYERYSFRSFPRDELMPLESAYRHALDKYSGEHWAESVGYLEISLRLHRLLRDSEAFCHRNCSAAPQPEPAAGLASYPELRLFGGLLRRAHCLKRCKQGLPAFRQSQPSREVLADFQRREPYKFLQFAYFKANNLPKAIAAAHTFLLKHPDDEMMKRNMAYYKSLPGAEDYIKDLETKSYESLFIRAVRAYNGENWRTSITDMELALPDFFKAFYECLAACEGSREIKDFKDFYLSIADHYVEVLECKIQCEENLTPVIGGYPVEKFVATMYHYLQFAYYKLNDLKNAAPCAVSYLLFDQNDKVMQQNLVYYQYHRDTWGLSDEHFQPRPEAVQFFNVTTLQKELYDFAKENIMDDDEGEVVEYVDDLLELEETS
UniProt Q01196, sequence (Q01196 whole entry): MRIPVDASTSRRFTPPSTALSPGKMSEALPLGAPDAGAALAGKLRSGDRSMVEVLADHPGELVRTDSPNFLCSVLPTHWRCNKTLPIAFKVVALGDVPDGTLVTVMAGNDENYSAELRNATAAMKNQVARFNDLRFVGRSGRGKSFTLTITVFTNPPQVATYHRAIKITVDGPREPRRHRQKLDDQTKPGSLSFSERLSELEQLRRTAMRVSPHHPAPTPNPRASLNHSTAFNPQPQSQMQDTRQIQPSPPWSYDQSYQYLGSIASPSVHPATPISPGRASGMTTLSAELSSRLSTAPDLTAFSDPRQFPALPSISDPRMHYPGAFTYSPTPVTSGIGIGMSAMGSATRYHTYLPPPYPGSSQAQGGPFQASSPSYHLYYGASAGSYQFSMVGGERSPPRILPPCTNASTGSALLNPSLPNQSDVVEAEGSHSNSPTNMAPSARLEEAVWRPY
UniProt P46019, sequence (P46019 whole entry): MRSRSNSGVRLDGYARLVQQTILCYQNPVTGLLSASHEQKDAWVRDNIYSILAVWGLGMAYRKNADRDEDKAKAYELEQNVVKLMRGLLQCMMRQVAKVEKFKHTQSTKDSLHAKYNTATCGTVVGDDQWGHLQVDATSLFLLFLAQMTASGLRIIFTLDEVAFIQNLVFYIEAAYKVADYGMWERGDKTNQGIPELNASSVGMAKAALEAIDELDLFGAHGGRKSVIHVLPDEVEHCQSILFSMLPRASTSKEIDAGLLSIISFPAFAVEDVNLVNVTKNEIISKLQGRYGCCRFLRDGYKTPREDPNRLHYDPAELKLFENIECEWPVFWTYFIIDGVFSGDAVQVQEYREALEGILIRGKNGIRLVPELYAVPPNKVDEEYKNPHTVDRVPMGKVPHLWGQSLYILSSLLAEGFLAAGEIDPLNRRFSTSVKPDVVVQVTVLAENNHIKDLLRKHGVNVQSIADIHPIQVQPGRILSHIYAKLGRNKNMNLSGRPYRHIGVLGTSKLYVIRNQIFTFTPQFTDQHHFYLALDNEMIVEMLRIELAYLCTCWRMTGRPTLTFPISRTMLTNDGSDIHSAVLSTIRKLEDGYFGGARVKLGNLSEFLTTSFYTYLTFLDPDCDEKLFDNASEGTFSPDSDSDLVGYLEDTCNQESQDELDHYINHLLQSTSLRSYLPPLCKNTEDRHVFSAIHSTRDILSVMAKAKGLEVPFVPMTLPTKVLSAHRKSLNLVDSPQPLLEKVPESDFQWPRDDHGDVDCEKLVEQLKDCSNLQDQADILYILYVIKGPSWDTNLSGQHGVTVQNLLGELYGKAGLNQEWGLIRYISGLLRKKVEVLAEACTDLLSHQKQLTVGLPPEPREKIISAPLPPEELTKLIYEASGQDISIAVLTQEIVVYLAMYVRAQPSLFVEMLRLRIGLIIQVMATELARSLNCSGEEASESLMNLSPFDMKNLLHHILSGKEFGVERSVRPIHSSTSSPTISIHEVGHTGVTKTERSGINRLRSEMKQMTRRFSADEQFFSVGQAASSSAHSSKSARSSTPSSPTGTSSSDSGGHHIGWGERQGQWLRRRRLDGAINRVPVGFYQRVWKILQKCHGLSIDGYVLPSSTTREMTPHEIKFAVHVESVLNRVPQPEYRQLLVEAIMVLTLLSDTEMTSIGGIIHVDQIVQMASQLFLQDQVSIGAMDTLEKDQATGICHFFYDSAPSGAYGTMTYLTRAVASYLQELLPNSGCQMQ
UniProt P23458, sequence (P23458 whole entry): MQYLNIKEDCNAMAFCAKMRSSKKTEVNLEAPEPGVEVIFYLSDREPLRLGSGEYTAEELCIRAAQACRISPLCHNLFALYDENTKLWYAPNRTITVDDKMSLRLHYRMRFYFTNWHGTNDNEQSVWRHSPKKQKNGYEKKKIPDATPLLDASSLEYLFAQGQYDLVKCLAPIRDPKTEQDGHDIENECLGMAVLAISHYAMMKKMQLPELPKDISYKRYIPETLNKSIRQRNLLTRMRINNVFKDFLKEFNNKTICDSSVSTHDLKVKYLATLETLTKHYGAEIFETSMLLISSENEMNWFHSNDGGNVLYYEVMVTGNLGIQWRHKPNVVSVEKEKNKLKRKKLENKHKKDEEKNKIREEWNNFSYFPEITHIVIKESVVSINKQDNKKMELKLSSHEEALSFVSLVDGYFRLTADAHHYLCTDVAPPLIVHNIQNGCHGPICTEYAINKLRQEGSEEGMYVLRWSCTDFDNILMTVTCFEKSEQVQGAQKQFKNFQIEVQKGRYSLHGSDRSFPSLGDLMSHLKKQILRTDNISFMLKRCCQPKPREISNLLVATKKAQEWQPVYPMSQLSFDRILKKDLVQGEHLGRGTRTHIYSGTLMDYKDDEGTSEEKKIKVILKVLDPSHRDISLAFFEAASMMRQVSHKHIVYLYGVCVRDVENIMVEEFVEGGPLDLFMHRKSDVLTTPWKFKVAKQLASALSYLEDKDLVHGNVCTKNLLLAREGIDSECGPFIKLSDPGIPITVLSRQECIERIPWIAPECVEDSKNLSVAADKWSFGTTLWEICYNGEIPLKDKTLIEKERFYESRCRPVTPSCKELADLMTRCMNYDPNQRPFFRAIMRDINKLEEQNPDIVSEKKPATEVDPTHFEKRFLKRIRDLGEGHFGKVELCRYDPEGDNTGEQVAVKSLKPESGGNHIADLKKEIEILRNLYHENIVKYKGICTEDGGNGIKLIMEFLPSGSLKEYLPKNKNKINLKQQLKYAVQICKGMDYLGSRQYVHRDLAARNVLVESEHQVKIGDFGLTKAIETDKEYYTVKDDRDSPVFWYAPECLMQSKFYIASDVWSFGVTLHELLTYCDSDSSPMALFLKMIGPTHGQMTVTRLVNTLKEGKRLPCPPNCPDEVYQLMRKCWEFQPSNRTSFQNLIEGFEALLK
UniProt P22087, sequence (P22087 whole entry): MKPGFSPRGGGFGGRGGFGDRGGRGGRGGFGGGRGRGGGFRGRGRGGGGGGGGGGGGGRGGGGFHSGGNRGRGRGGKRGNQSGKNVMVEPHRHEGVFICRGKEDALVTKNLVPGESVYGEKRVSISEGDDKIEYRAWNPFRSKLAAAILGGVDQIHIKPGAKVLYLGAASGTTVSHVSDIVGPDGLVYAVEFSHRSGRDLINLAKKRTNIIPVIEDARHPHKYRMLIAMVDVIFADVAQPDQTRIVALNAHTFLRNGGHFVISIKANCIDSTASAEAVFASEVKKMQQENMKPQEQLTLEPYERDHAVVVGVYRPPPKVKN
UniProt P50897, sequence (P50897 whole entry): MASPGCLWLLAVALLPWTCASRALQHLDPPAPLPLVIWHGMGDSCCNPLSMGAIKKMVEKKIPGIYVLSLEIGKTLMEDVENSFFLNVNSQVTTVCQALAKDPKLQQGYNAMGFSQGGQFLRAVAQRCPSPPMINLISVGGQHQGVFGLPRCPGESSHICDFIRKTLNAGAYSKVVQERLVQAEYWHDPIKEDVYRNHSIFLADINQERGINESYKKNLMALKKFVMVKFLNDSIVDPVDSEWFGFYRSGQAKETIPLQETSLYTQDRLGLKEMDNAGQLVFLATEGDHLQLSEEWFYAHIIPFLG
UniProt P35610, sequence (P35610 whole entry): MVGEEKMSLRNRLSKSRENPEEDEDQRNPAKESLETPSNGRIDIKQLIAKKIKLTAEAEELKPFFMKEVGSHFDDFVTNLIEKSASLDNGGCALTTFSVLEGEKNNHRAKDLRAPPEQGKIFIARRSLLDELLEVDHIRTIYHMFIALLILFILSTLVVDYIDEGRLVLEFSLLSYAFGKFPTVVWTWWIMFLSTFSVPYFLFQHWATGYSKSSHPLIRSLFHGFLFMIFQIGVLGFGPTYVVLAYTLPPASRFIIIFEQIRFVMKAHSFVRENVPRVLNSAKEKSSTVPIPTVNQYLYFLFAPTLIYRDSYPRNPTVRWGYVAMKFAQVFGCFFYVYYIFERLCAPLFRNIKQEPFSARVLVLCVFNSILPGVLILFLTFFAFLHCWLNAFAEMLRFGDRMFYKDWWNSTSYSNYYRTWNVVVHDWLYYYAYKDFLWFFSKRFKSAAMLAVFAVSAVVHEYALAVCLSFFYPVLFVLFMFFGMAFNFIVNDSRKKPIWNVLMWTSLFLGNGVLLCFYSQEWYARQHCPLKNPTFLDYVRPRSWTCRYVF

Target	NP40-soluble protein abundance (concentration: 1mM)	NP40-soluble protein abundance (concentration: 2mM)	NP40-soluble protein abundance (concentration: 4mM)	NP40-soluble protein abundance (concentration: 6mM)	NP40-soluble protein abundance (concentration: 8mM)	NP40-soluble protein abundance (concentration: 10mM)
IARS (UniProt P41252)	1.1 ± 0.14	1 ± 0.072	0.974 ± 0.058	0.905 ± 0.059	1.05 ± 0.035	0.975 ± 0.078
VAMP7 (UniProt P51809)	0.955 ± 0.046	0.958 ± 0.05	0.938 ± 0.028	0.894 ± 0.1	0.943 ± 0.044	0.945 ± 0.044
UniProt O94925|O94925-3	1.02 ± 0.071	0.968 ± 0.035	0.981 ± 0.078	0.944 ± 0.05	0.978 ± 0.061	0.947 ± 0.039
PHKA2 (UniProt P46019)	0.975 ± 0.071	0.9386 ± 0.0054	0.92 ± 0.033	0.932 ± 0.087	0.95 ± 0.028	0.919 ± 0.029
JAK1 (UniProt P23458)	1.21 ± 0.015	1.21 ± 0.022	1.23 ± 0.032	1.16 ± 0.043	1.27 ± 0.047	1.26 ± 0.041
UniProt P35251|P35251-2	1.23 ± 0.086	1.36 ± 0.093	1.45 ± 0.1	1.58 ± 0.11	1.51 ± 0.069	1.56 ± 0.084
SOAT1 (UniProt P35610)	1.02 ± 0.042	1 ± 0.028	0.999 ± 0.055	0.97 ± 0.029	1.03 ± 0.019	0.971 ± 0.041
UniProt Q01196|Q01196-8|Q01196-2	1.07 ± 0.026	1.08 ± 0.024	1.11 ± 0.016	1.17 ± 0.034	1.15 ± 0.028	1.21 ± 0.034
UniProt O95639|O95639-2|O95639-3	1.3 ± 0.028	1.38 ± 0.046	1.52 ± 0.06	1.64 ± 0.1	1.7 ± 0.039	1.73 ± 0.078
UniProt P26368|P26368-2	1.96 ± 0.078	1.99 ± 0.078	2.01 ± 0.076	2.06 ± 0.032	2.11 ± 0.079	2.09 ± 0.12
UniProt P50750-2|P50750	1.18 ± 0.047	1.26 ± 0.047	1.38 ± 0.018	1.47 ± 0.13	1.64 ± 0.058	1.7 ± 0.1
ATF1 (UniProt P18846)	0.986 ± 0.2	0.951 ± 0.033	1.02 ± 0.14	0.999 ± 0.054	0.97 ± 0.074	0.917 ± 0.068
PPT1 (UniProt P50897)	0.942 ± 0.054	0.92 ± 0.019	0.877 ± 0.034	0.957 ± 0.035	0.903 ± 0.016	0.86 ± 0.039
CD53 (UniProt P19397)	0.898 ± 0.042	0.833 ± 0.05	0.85 ± 0.06	0.832 ± 0.049	0.823 ± 0.07	0.791 ± 0.093
UniProt P25398	0.879 ± 0.058	0.861 ± 0.073	0.813 ± 0.071	0.817 ± 0.087	0.761 ± 0.043	0.779 ± 0.061
HSP90AB1 (UniProt P08238)	1.01 ± 0.063	0.99 ± 0.052	0.983 ± 0.05	0.928 ± 0.069	0.953 ± 0.022	0.964 ± 0.064
UniProt P49903|P49903-2	1 ± 0.039	0.992 ± 0.02	0.962 ± 0.049	0.979 ± 0.068	0.966 ± 0.052	0.96 ± 0.042
FBL (UniProt P22087)	1.11 ± 0.075	1.13 ± 0.058	1.25 ± 0.047	1.544 ± 0.0074	1.93 ± 0.025	2.51 ± 0.15
CDKN2D (UniProt P55273)	0.959 ± 0.065	0.928 ± 0.036	0.953 ± 0.046	0.953 ± 0.019	0.951 ± 0.024	0.872 ± 0.045
CRTAP (UniProt O75718)	1.11 ± 0.024	1.14 ± 0.032	1.16 ± 0.024	1.19 ± 0.034	1.19 ± 0.033	1.2 ± 0.052
SNAP29 (UniProt O95721)	0.967 ± 0.086	0.943 ± 0.043	0.939 ± 0.055	0.967 ± 0.04	0.939 ± 0.036	0.877 ± 0.046
SGPL1 (UniProt O95470)	1.05 ± 0.14	1.03 ± 0.1	1.02 ± 0.086	0.965 ± 0.094	1.07 ± 0.079	1.06 ± 0.075
UniProt P59190	1.18 ± 0.054	2.37 ± 1.5	1.25 ± 0.21	1.16 ± 0.23	1.22 ± 0.2	1.18 ± 0.15
UniProt Q01082|Q01082-3	0.887 ± 0.029	0.899 ± 0.014	0.928 ± 0.03	1.05 ± 0.037	1.04 ± 0.06	1.07 ± 0.048
